Compound activity deposited in PubChem BioAssay by Broad Institute.
This excerpt belongs to a sample that is enriched for hits.
EZH2 inh: inhibitors of human EZH2/PRC2 methyltransferase; PRC2 H3K27 methylation, DELFIA TRF, 1 h; inhibition, % at 12.5 µM; 57,000 compounds, 0.35% hits; AID 651548;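 active means mean inhibition of replicates at least 50% and every single replicate also reaching 50%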;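 further: dimethyl H3K27 on biotinylated H3 21-44 peptide detected by antibody; plate controls were median neutral control wells for no effect and median positive control wells for full effect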
* hit, by the source's call.

SMILES	EZH2 inh
Cc1cccc(N=C2NC(=O)/C(=C/c3ccc(F)cc3)S2)c1C	42
O=C(Nc1ccccc1)c1ccc(CNc2nccc(-c3cccnc3)n2)cc1	15
CN(c1cccc(NS(=O)(=O)c2ccc3c(c2)OCCO3)c1)S(C)(=O)=O	-14
N#Cc1ccccc1NC(=O)COc1ccc(Cl)cc1Cl	-7
O=C(Nc1cccc2ccccc12)OCCn1ncc2ccccc2c1=O	-7
Cc1ccc(-c2nn(C)c(=O)c3ccccc23)cc1CNC(=O)CN1C(=O)c2ccccc2C1=O	-12
Cc1ccc(N(CC(=O)Nc2ccc(Br)cc2F)S(C)(=O)=O)cc1C	11
CC1OC(Oc2ccc(-c3cc(=O)c4c(O)cc(OC5OC(CO)C(O)C(O)C5O)cc4o3)cc2)C(O)C(O)C1O (stereo unspecified)	9
COc1ccc([Si](C)(C)[C@@H]2[C@@H](CCO)O[C@]3(C(=O)N(C)c4c(Br)cc(C)cc43)[C@H]2C)cc1	52*
C[C@@H]1CC[C@]2(C(=O)O)CC[C@]3(C)C(=CCC4[C@@]5(C)CC[C@@H](O)[C@](C)(C(=O)O)C5CC[C@]43C)C2[C@H]1C (stereo partly specified)	-13
COc1ccc(NC(=O)COc2ccc(C)c(C)c2)cc1NC(=O)c1ccco1	2
N#Cc1c(NC(=O)CSc2n[nH]c(-c3ccc(Cl)cc3Cl)n2)sc2c1CCCC2	52*
O=[N+]([O-])c1cccc(S(=O)(=O)NCCOc2cccc(Cl)c2Cl)c1	1
O=C(Cn1cnc2scc(-c3ccccc3)c2c1=O)Nc1ccc(Oc2ccccc2)cc1	7
Cc1cc(C)nc(SCC(=O)c2ccc(Oc3ccccc3)cc2)n1	57*
CC1C2CC(CC1(C)C)N(C(=O)c1ccc(N3C(=O)c4ccccc4C3=O)cc1)C2 (stereo unspecified)	14
O=C(CNS(=O)(=O)c1ccccc1)Nc1ccc(Cl)c(C(F)(F)F)c1	0
O=C(/C=C/c1ccc(OCc2ccc(Cl)cc2)cc1)NO	-19
C[C@@H]1CC[C@]2(C)[C@H](CC[C@@H](O)[C@]2(C)O)[C@@]1(C)CC/C(=C/CO)CO	87*
CNC(=O)c1cc(Oc2ccc(NC(=O)Nc3ccc(Cl)c(C(F)(F)F)c3)cc2)ccn1	57*
CC(C)(O)C(O)COc1c2ccoc2cc2oc(=O)ccc12 (stereo unspecified)	7
O=C(Oc1ccc([C@@H]2Oc3cc(O)cc(O)c3C[C@H]2O)cc1O)c1cc(O)c(O)c(O)c1	99*
CC(C)Cc1ccc(C(C)C(=O)Nc2cccc(-c3cnco3)c2)cc1 (stereo unspecified)	-137
Cc1ccc(C)c(OCCCCSc2ncccn2)c1Cl	56*
COc1cc(O[C@@H]2O[C@H](CO)[C@@H](O)[C@H](O)[C@H]2O)c2c(=O)cc(-c3ccccc3)oc2c1OC	-9
SMILES	EZH2 inh
CC(C)(C)c1ccc(C(=O)Nc2cccc(NC(=O)COc3ccccc3Cl)c2)cc1	30
COc1ccc(C#Cc2ccc3c(c2)[C@]2(C(=O)N3)[C@H](c3ccccc3OCCO)N3[C@H](c4ccccc4)[C@H](c4ccccc4)OC(=O)[C@H]3[C@@H]2C(=O)O)cc1	59*
O=C(CSc1n[nH]c(-c2ccc(Cl)cc2Cl)n1)Nc1cc(C(F)(F)F)ccc1Cl	9
O[C@@H]1[C@@H](O)[C@H](OC/C=C/c2ccccc2)O[C@H](CO[C@@H]2OC[C@H](O)[C@H](O)[C@H]2O)[C@H]1O	90*
O=C(CCCCCCC(=O)Nc1ccccc1O)N/N=C/c1ccc(-c2ccccc2)c(F)c1	51*
O=C(O)CNC(=O)CN1C(=O)c2ccccc2C1=O	5
Cc1ccc(C)c(-n2nnnc2SCC(=O)Nc2ccccc2[N+](=O)[O-])c1	20
COc1ccc(OC)c(CN2CCN(Cc3cccc([N+](=O)[O-])c3)CC2)c1	-4
Cc1cc(Cl)cc(Br)c1OCCCSc1ncccn1	62*
COc1cc(C2Oc3c(O)ccc([C@@H]4Oc5cc(O)cc(O)c5C(=O)[C@H]4O)c3C2CO)ccc1O (stereo partly specified)	17
COC(=O)CCCCCCC(=O)N/N=C/c1ccc(O)c(F)c1	14
CCN(CC)c1ccc(/C=N/NC(=O)c2ccc(C(=O)NO)cc2)c(O)c1	-1
COC(=O)c1ccc(NC(=O)CCC(=O)c2ccc(OC)cc2)cc1	-1
O=C(COc1ccccc1Cl)Nc1ccccc1[N+](=O)[O-]	23
O=C(O)CCCCCCC(=O)N/N=C/c1ccc2ccccc2n1	18
Cc1ccc([N+](=O)[O-])c(OCCCSc2ncccn2)c1	16
Cc1cc(C)nc(NS(=O)(=O)c2ccc(N)cc2)n1	8
Cc1cc(Oc2ccccc2)nc(SCCOc2ccccc2)n1	52*
O=C1c2c(O)cc(O)cc2O[C@H](c2ccccc2)[C@H]1O	8
CCOc1cc(C2NC(=S)NC(C)=C2C(=O)Nc2ccccc2C(=O)OC)cc(Br)c1O (stereo unspecified)	-5
Cc1c(NC(=O)CSc2nc3cc(C(=O)N4CCCC4)ccc3s2)c(=O)n(-c2ccccc2)n1C	6
O=[N+]([O-])c1cc(C(F)(F)F)ccc1NCCNS(=O)(=O)c1ccc(Br)cc1	16
Cn1ccnc1SCC(=O)Nc1cccc(F)c1	-3
COc1ccc2[nH]c3c(OC)ncnc3c2c1	10
COC(=O)c1cc(OC)c(OC)cc1NC(=O)COc1ccc(OC)cc1	-5
SMILES	EZH2 inh
Brc1ccc2nc(NCc3ccccn3)nc(-c3ccccc3)c2c1	28
O=C(c1ccccc1)c1ccc(N2CCOCC2)cc1O	6
Cc1ccc(-c2cc3ccccn3c2C(=O)CSc2nnc(C)s2)cc1	53*
CC(C)c1cc2c(cc1O)[C@@]1(C(=O)O)CCCC(C)(C)C1CC2 (stereo partly specified)	10
O=C(N/N=C/c1cc(Br)cc(Br)c1O)c1ccccn1	-49
O=C(CCCCC(=O)N/N=C/c1cccnc1Cl)NO	-2
C[C@@H]1O[C@@H](O[C@H]2[C@H](O[C@H]3CC[C@@]4(C)C(CC[C@]5(C)C4CC=C4C6CC(C)(C)CC[C@]6(C(=O)O[C@@H]6O[C@H](CO[C@@H]7O[C@H](CO)[C@@H](O[C@@H]8O[C@@H](C)[C@H](O)[C@@H](O)[C@H]8O)[C@H](O)[C@H]7O)[C@@H](O)[C@H](O)[C@H]6O)CC[C@]45C)[C@]3(C)CO)OC[C@H](O)[C@@H]2O)[C@H](O)[C@H](O)[C@H]1O (stereo partly specified)	20
Fc1ccccc1-c1n[nH]c(=S)n1CCCN1CCOCC1	10
O=[N+]([O-])c1ccccc1OCCCCSc1ncccn1	5
O=S(=O)(NCCCCCCc1ccccc1)c1cccc2c(Cl)cccc12	55*
COc1cc(-c2oc3cc(O)cc(O)c3c(=O)c2OC2OC(CO[C@@H]3O[C@@H](C)[C@H](O)[C@@H](O)[C@H]3O)C(O)C(O)C2O)ccc1O (stereo partly specified)	23
CCn1c(SCC(=O)Nc2ccc(C)cc2)nnc1-c1ccc(N)cc1	1
C[C@@H]1CN([C@@H](C)CO)C(=O)c2cc(NS(=O)(=O)c3cccs3)ccc2O[C@H]1CN(C)Cc1ccc(-c2ccccc2)cc1	60*
CN(C(=S)SCc1ccccc1)c1ccccc1	66*
O=C(CC1Nc2cccc3cccc(c23)NC1=O)Nc1ccc([N+](=O)[O-])cc1 (stereo unspecified)	-11
COc1ccc(C)cc1NC(=O)CN1C(=O)c2cccc3cccc1c23	-8
